This is a sample that favours compounds with a hit; in the whole collection about 2.4% have one here.
Tb PFK inh: T. brucei PFK enzyme inhibition; actives 0.17% (n = 330,000); O15648; AID 485367; Potency, µM (series often up to 57.5 µM), without a hit: at the highest dose activity, negative = inhibition, usual class: inhibitors; T. brucei PFK, ADP-Glo luminescence;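 also: 0% = uninhibited 1x PFK enzyme wells and -100% = no-enzyme wells; nearly all actives have a fitted effect of over 60% in size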
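Activity is normalized to no-enzyme wells (full inhibition) and 1.25 nM enzyme wells (no inhibition). Reaction: 0.5 mM F6P, 0.1 mM ATP, 45 min RT, ADP-Glo luminescence; concentration-response curves fitted and classed by quality.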
PKM2 activator: PKM2 (human) enzyme activation. P14618. actives 0.34% (n = 260,000). purified PKM2, Kinase-Glo ATP luminescence, activation; response scale: 0% is enzyme alone, no compound. Potency, µM (highest dose often 57.5 µM), without a hit: at the highest dose activation, actives largely listed as activators. AID 1631; also: % is scaled to controls: 0 for no effect and ±100 for the full control effect; nearly all actives have a fitted effect of over 55% in size
Target sequence (P14618 whole entry, looked up): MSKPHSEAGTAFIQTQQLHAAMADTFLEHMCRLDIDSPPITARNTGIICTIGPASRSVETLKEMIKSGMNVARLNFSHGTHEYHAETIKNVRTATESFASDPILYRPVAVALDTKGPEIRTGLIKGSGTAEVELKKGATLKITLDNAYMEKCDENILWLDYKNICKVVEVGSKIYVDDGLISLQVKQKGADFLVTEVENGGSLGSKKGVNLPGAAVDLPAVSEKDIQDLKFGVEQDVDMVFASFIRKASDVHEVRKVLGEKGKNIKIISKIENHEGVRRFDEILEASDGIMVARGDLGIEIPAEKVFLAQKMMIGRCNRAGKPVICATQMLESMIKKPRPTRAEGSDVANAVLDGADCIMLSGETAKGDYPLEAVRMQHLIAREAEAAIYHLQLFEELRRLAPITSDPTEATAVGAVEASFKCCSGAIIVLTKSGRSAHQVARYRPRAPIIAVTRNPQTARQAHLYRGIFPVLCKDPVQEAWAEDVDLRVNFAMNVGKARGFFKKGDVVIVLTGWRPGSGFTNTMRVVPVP
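Kinase-Glo luminescence reports ATP generated from ADP (0.1 mM) and PEP (0.5 mM) by purified hPK-M2 after 1 h at room temperature, pH 7.2 imidazole buffer; intermediate enzyme activity allows detecting inhibitors and activators.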
Rango-impB inh: prevents formation of the Rango-importin beta complex | Rango CFP/YFP FRET sensor + importin beta, 45 min | actives 0.031% (n = 340,000) | AID 540263 | Potency, µM (series often up to 92.2 µM), without a hit: top-dose inhibition of complex formation; calls by dose curve;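 also: 0% = DMSO wells and 100% = buffer wells lacking importin beta; nearly all actives have a fitted effect of over 15% in size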
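FRET biosensor Rango (snurportin 1 IBB between N-terminal EYFP and C-terminal Cerulean), 50 nM in PBS/1 mM DTT/0.02% Tween-20/0.1% BSA, preincubated 5 min RT with compound; 0.125 microM importin beta added, 45 min RT, CFP/YFP FRET ratio read.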
ELG1 DNA repair: ELG1-dependent DNA repair inhibition. Potency, µM (titrated, usually from 46.1 µM), inactives show top-dose activity change, negative = inhibition, usual class: inhibitors. HEK293T ELG1-luciferase reporter, luminescence, 16 h; DNA damage induced by 5-fluorouridine. actives 2.3% (n = 330,000); also: % is scaled to controls: 0 for no effect and ±100 for the full control effect; nearly all actives have a fitted effect of over 55% in size
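Cells (2,000 per well) received 5-fluorouridine plus test compound or DMSO and were incubated 16 hr at 37 °C, 5% CO2. Luciferase activity was read by luminescence 30 min after ONE-Glo addition; signal suppression marked inhibition of damage-induced ELG1 function.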
Rango release inh: inhibition of RanGTP-driven Rango-importin beta dissociation | O95149+P62826 | Biochemical FRET Rango-importin beta, RanGTP-induced dissociation | Potency, µM (top dose mostly 46.1 µM), inactives show at the top dose activity change, negative = inhibition | actives 0.071% (n = 340,000); calls by dose curve; also: % of control where 0% means no effect; nearly all actives have a fitted effect of over 45% in size
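Recombinant Rango FRET biosensor (EYFP–snurportin 1 IBB–cerulean CFP10) at 0.1 uM premixed with 0.25 uM importin beta in PBS, 1 mM DTT, 0.02% Tween-20, 0.1% BSA. Compound added 5 min; RanGTP-RCC1 (0.6 uM Ran, 2 mM GTP, 0.2 uM RCC1) then triggers release, read at 45 min.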
PGK inhibitor: blocks T. brucei phosphoglycerate kinase; P07378; actives 0.043% (n = 380,000); Potency, µM (highest dose often 57.5 µM), for the others: at the highest dose activity change, negative = inhibition, most hits filed as inhibitors; PGK/GAPDH coupled, Kinase-Glo luminescence, 60 min; also: % is scaled to controls: 0 for no effect and ±100 for the full control effect; nearly all actives have a fitted effect of over 60% in size
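Luminescent ATP detection (Kinase-Glo Plus) follows a 60-minute room-temperature incubation, with wells lacking PGK as controls. Buffer: 100 mM TEA (pH 7.6), 5 mM MgCl2, 0.01% Tween-20. Coupling enzyme GAPDH (100 nM final) supplies unstable 1,3-BPG in-well.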
* hit, by the source's call; i = inactive; u = inconclusive; x = not tested or not shown; [ ] = remark or other dose. Unless noted, calls follow the shape of the dose curve; as a rule, active = well fitted curve in the direction sought with a large enough effect; inconclusive = small, poorly fitted or top-dose-only effect, or another doubt; inactive = no such curve, though single readings can be large; an effect the other way counts as inactive or inconclusive. Potency is read from the fitted curve at half-maximal effect.

SMILES	Tb PFK inh	PKM2 activator	Rango-impB inh	ELG1 DNA repair	Rango release inh	PGK inhibitor
CN(CC(=O)Nc1ccc(Cl)c(Cl)c1)C(=O)CNC(=O)Cc1ccccc1	-3%	x	2%	0%	6%	-2%
Cc1noc(C)c1CSc1nc2ccccc2c(=O)n1-c1ccc(Cl)cc1	-2%	-1%	-2%	u	2%	i
O=C(c1cnn2c(C(F)F)cc(-c3ccccc3)nc12)N1CCc2ccccc2C1	1%	-4%	u	u	-13%	-3%
O=C(Nc1ccc(CN2CCOCC2)cc1)c1ccc(Cl)cc1	2%	0%	12%	u	0%	-1%
CC(=O)Nc1ccc(NC(=O)CSc2nnc(NC(=O)c3ccc(Br)o3)s2)cc1	0%	-30%	0%	4%	11%	-12%
Cc1ccc(-n2nnnc2SCC(=O)Nc2ccccc2-c2ccccc2)cc1C	13%	-17%	0%	u	8%	5%
Nc1cc(S(=O)(=O)N2CCCCC2)ccc1Oc1ccccc1	0%	-6%	0%	u	7%	i
CCCSCCCNC(=O)Cn1c(-c2cccs2)cc2ccccc21	x	x	x	x	x	-15%
Cc1noc(C)c1NC(=O)Nc1ccc2c(c1)C(=O)N([C@H](C)CO)C[C@@H](C)[C@@H](CN(C)S(=O)(=O)c1cn(C)cn1)OCCCC[C@H](C)O2	x	x	x	x	x	-3%
O=C(NCc1ccco1)C(c1ccccc1)N(C(=O)Cc1cccs1)c1ccccc1F (stereo not drawn)	3%	11%	-3%	18µM*	21%	4%
CN(CC(=O)Nc1ccccc1Br)c1ncnc2sccc12	-4%	5%	-2%	12µM*	-22%	-7%
O=C1c2cccc(OCC(=O)N3CCCc4ccccc43)c2CCN1Cc1ccc(F)cc1	-5%	-3%	1%	23µM*	1%	-1%
COc1cccc(/C=N/NC(=O)c2c(C)nc3ccc(Br)cn23)c1O	2%	7%	u	2.1µM*	u	-13%
CCC(=O)OC1(C)C(=O)C2=COC(c3ccc(OC)cc3)=CC2=C(Br)C1=O (stereo not drawn)	-4%	-1%	u	u	u	20µM*
CCN(CC)C(=O)C1=C(C)N(Cc2ccc(F)cc2)C(=O)C(CC(=O)NCc2ccco2)C1 (stereo not drawn)	x	x	x	x	x	-8%
O=C(CSc1nnc(-c2ccccc2)o1)NC1CCS(=O)(=O)C1 (stereo not drawn)	5%	-22%	1%	12%	29%	-14%
O=C(NCCc1ccccc1)c1ccc(NC(=O)c2cccnc2)cc1	0%	0%	-1%	13%	0%	-2%
O=C(c1ccc(CS(=O)Cc2ccc(Cl)cc2)o1)N1CCN(c2ccc(F)cc2)CC1 (stereo not drawn)	-9%	x	-1%	23µM*	-17%	3%
Cc1c(C(=O)NCCCN2CCCC2=O)oc2ccc(S(=O)(=O)N3CCOCC3)cc12	9%	-5%	5%	1%	-12%	-4%
Cc1ncc(CO)c(/C=N/NC(=O)c2ccc(Br)cc2)c1O	1%	3%	x	u	x	x
COc1ccccc1NS(=O)(=O)c1ccc2oc(SC(C)C(=O)N3CCNC3=O)nc2c1 (stereo not drawn)	-8%	x	1%	26µM*	0%	5%
CCN(CC)S(=O)(=O)c1ccc2oc(C(=O)N3CCCCCC3)c(C)c2c1	12%	-4%	-1%	u	1%	-4%
COc1cc(OC)c(OC)cc1C=Cc1ccc2ccccc2n1	x	x	x	x	x	-8%
C=CCOC(=O)C1=C[C@H](c2coc3ccccc3c2=O)C[C@H](OCc2ccc(CO)cc2)O1	-1%	3%	0%	8.2µM*	2%	-2%
O=C(Nc1ccc(CN2CCOCC2)cc1)c1ccc(-c2ccc(Br)cc2)o1	1%	0%	0%	18µM*	-6%	x
SMILES	Tb PFK inh	PKM2 activator	Rango-impB inh	ELG1 DNA repair	Rango release inh	PGK inhibitor
COc1ccc(C(=O)NC(=S)Nc2ccc(CN3CCOCC3)cc2)cc1	2%	1%	2%	-20%	-1%	-1%
N=C1/C(=C/c2cccn2CCOc2ccccc2)C(=O)N=C2SC=C(c3ccccc3)N12	-3%	0%	u	18µM*	u	-6%
CCOC(=O)c1cc(-c2nnc(-c3ccc(Oc4ccccc4)cc3)o2)c(C)nc1C	0%	0%	0%	23µM*	11%	0%
Cc1ccc(S(=O)(=O)N2CCN(c3ccc(C(=O)N4CCOCC4)cc3[N+](=O)[O-])CC2)cc1	-14%	1%	1%	18µM*	2%	-3%
COc1cccc2c1C(CO)N1C(C#N)C3CC(C(=O)O)C(C1C2)N3C (stereo not drawn)	4%	-4%	-1%	0.33µM*	12%	-2%
CCNC(=O)/C(C#N)=C/c1c(N(Cc2ccccc2)Cc2ccccc2)nc2ccccn2c1=O	7%	0%	u	12µM*	u	-14%
COCCNC(=O)c1cc(-c2ccccc2C)nn1CC1CC(c2cccnc2)=NO1 (stereo not drawn)	-2%	x	0%	u	0%	2%
CCN(c1ccccc1)S(=O)(=O)c1ccc(NC(=O)c2nc(SC(C)C)ncc2Cl)cc1	x	x	x	x	x	8%
COc1ccc(NC(=S)N(CCc2nc3cc(C)c(C)cc3[nH]2)Cc2cccnc2)cc1	-4%	-14%	-4%	16µM*	10%	-8%
C=CCN(c1ccc(F)cc1)S(=O)(=O)c1cc(C(=O)NC2CCC(O)CC2)ccc1Cl (stereo not drawn)	-2%	x	-1%	5%	0%	4%
Cc1ccc(NC(=O)c2ccc(NCCCN3CCOCC3)c([N+](=O)[O-])c2)cc1Cl	0%	-3%	-4%	18µM*	-2%	-2%
CCOc1ccc(N(CC(=O)NC2CCCCC2)C(=O)CSc2nnc(COc3ccccc3)o2)cc1	1%	-5%	-3%	18µM*	5%	-8%
O=C(c1cn(-c2ccccc2)nc1-c1cccnc1)N1CCN(S(=O)(=O)c2cccc(F)c2)CC1	-3%	x	-1%	u	10%	7%
CC(C)c1ccc(NC2CCCN(C(=O)CN3CCCCC3=O)C2)cc1 (stereo not drawn)	x	x	x	x	x	-2%
CCOC(=O)c1c(C)[nH]c(C(=O)NNC(=O)c2ccccc2)c1C	-9%	-1%	-1%	u	-4%	5%
COC(=O)CCC(=O)OC1(C)C(=O)C2=CN(Cc3ccc(OC)cc3)C(c3ccc(OC)cc3)=CC2=C(Br)C1=O (stereo not drawn)	x	-3%[11.5 µM]	u	x	u	-3%
CCOC(=O)c1cnc(-n2nc(C)cc2C)nc1Nc1ccc(N(C)C)cc1	-6%	-3%	-1%	15µM*	15%	-9%
CCC(CO)Oc1cc(NCc2ccccc2C(F)(F)F)c2ncn(C(C)C)c2c1 (stereo not drawn)	5%	x	u	23µM*	u	-1%

Screening results deposited in PubChem BioAssay by National Center for Advancing Translational Sciences (NCATS).
